Source: PubChem BioAssay (several laboratories)
GALR2 agonist = activates the human galanin receptor 2; 140,000 compounds, 0.48% hits; activation, % (concentration not given with the values); O43603; GALR2-expressing cells, agonist activation read-out; in the data active = activation above about 5%, passing the limit was not always enough;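 also: 0% = vehicle buffer wells and 100% = reference agonist at full effect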
S1P2 ag = agonists of human S1P2 receptor | 97,000 compounds, 0.46% hits | activation, % at 4.5 µM | AID 729 | O95136 | S1P2-expressing cell line, agonist reporter read-out; in the data active = activation above about 16%;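 also: 0% = vehicle low control and 100% = maximal reference agonist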
Target sequence (O95136 whole entry, looked up): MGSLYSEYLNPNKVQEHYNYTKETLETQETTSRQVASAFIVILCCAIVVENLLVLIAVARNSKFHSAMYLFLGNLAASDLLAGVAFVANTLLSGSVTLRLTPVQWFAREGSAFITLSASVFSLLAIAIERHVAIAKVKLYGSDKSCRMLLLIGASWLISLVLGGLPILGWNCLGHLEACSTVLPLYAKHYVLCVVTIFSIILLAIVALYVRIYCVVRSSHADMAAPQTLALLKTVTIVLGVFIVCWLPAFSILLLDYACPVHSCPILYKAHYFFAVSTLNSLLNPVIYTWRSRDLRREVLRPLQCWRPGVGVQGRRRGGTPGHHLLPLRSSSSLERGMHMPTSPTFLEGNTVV
F-actin modifier = modifiers of cytoskeleton assembly; 91,000 compounds, 0.18% hits; AID 836; inhibition, % at 2 µM; HUVEC TNFa F-actin phalloidin imaging, high content;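 active = inhibition above the batch mean plus 3 SD and confirmed as a hit by visual image inspection, cut at about 30% in these data, passing the limit was not always enough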
GALR2 antag = antagonists of human galanin receptor 2 (GALR2); AID 828; 140,000 compounds, 0.39% hits; inhibition, % at 4 µM; GALR2-expressing cells, antagonist mode; O43603; in the data active = inhibition above about 27%;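 also: cells stimulated with galanin 1-16 at roughly its EC80; 0% = agonist challenge control and 100% = basal control without agonist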
S1P2 blocker = S1P2 (human) receptor antagonism; O95136; AID 736; cell-based S1P2 antagonist assay, inhibition at 5 uM; 97,000 compounds, 0.21% hits; inhibition, % at 5 µM; in the data active = inhibition above about 45%;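 also: CRE beta-lactamase reporter cells expressing human S1P2 stimulated with S1P; 0% = agonist at EC80 alone and 100% = agonist plus reference antagonist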
An asterisk follows results filed as active; nt = no result shown. An excerpt weighted towards active compounds, which were near 1.3% of everything screened.

SMILES	GALR2 agonist	S1P2 ag	F-actin modifier	GALR2 antag	S1P2 blocker
N#Cc1c(N)n(C2CCCCC2)c2nc3ccccc3nc12	17*	22*	17	-10	-45
O=C(/C=C/c1cccnc1)c1ccc(NC(=O)c2cccc(Br)c2)cc1	-2	-4	14	-5	8
O=C(Nc1cccnc1)c1ccccc1O	-2	-1	9	-6	-13
NC(=O)CCNC(=O)c1ccc(Cl)cc1	-2	44*	2	-8	25
CCOC(=O)c1sc2nc(C3CC3)cc(-c3ccc(F)cc3)c2c1N	-1	38*	8	-7	-16
CCCCC(=O)Nc1cc(C(=O)NCCc2ccccc2)ccc1Cl	-2	-4	19	6	-11
O=C(Nc1ccccc1)c1sc2cc(C(F)(F)F)cnc2c1-c1cccs1	-1	-6	9	3	46*
Nc1nc(SCc2ccc([N+](=O)[O-])cc2)nc2nc3c(cc12)CCCC3	5.1*	nt	nt	-4	nt
Cc1c(C(=O)NC(C(C)C)C(C)C)cccc1[N+](=O)[O-]	0	nt	nt	-2	nt
COc1cc2c(cc1OC)C(COc1ccc3c(C)cc(=O)oc3c1)N(C(=O)c1ccco1)CC2 (stereo unspecified)	-1	21*	-5	2	-8
Cc1ccc(/C=C2\C(=O)Nc3ccccc32)o1	-1	nt	nt	1	nt
N#C/C(=C/c1ccc(N2CCCCCC2)o1)c1ccc(Cl)cc1	0	-5	19	27	49*
c1csc(C2=Nn3c(nnc3-c3ccncc3)SC2)c1	-2	-10	-20	18	49*
Cc1cccn2c(=O)c3cc(C(=O)NCC4CCCO4)c(=N)n(Cc4cccnc4)c3nc12 (stereo unspecified)	1	nt	nt	4	nt
CCOc1ccc2[nH]c(=O)c(CN(Cc3ccccc3)C(=O)N3CCCC3)cc2c1	-3	-6	50*	-8	-7
CC(C)COc1cccc(C(=O)NC(=S)NCc2cccnc2)c1	0	nt	nt	-4	nt
CCOC(=O)c1c(C)n(C)c2cc(-c3ccc(C)cc3)c(O)cc12	5.3*	nt	nt	-9	nt
O=C(CSC1=NCCS1)Nc1ccnc2ccccc12	-2	nt	nt	35*	nt
CC1(C)c2ccccc2N2CCC(=O)NC21/C=C/c1ccco1 (stereo unspecified)	6.1*	-4	6	-5	0
CCCc1nc2ccccc2c(C(=O)OCC(=O)Nc2cccc(S(=O)(=O)N3CCOCC3)c2)c1CC	-1	19*	-10	9	-10
O=C(CSc1nnc(-c2ccncc2)n1Cc1ccccc1)NC1CCCc2ccccc21 (stereo unspecified)	-1	nt	nt	4	nt
c1ccc(CN2CCN(C3=Nc4cccc5cccc3c45)CC2)cc1	-3	-1	17	-1	4
CCOC(=O)CN1N=C(c2ccc(Cl)s2)CSC1=O	-2	nt	nt	6	nt
CCNc1nc(NCC)n2c(SCc3nc4ccccc4c(=O)[nH]3)nnc2n1	-1	43*	2	4	-49
COc1ccc2cc3c(N)nn(C(=O)c4cccc([N+](=O)[O-])c4)c3nc2c1	8.0*	nt	nt	-2	nt
SMILES	GALR2 agonist	S1P2 ag	F-actin modifier	GALR2 antag	S1P2 blocker
COc1ccc(NC(=O)COC(=O)c2cc(OC)c(OC)cc2NC(=O)c2ccco2)cc1OC	0	18*	10	0	-20
O=C(O)C1C2CCC(O2)C1C(=O)NCc1ccc(Cl)cc1 (stereo unspecified)	-1	nt	nt	0	nt
COc1ccc(N=c2oc3cc(O)ccc3cc2C(=O)NCC2CCCO2)c(OC)c1 (stereo unspecified)	68*	37*	-22	-53	-81
CC(C)[C@H](NC(=O)c1ccccc1)C(=O)OCC(=O)N1CCCc2ccccc21	-2	nt	nt	-1	nt
CCOC(=O)c1cccc(NC(=O)C2(S(=O)(=O)c3ccc(C)cc3)CC2)c1	0	nt	nt	-9	nt
O=C(N/N=C\c1cc(Cl)ccc1O)c1ccc(S(=O)(=O)N2CCCCC2)cc1	6.9*	nt	nt	15	nt
CN1C(=O)C(CC(=O)NC2CCCCC2)SC1=Nc1ccccc1 (stereo unspecified)	0	nt	nt	-9	nt
Cc1ccc2nc(-c3ccc(SCC(=O)Nc4nc(C)cs4)nc3)[nH]c2c1	0	nt	nt	10	nt
O=c1c(-c2nc3ccccc3s2)cccn1Cc1ccc(Cl)c(Cl)c1	12*	109*	-13	-13	-117
Cc1cc(C(=O)O)ccc1-n1c(C)ccc1C	-2	25*	-13	0	10
Cc1ccc(N=c2oc3cc(O)ccc3cc2C(N)=O)cc1	42*	17*	-18	-16	-2
CN(Cc1ccccc1)C(=O)c1ccccc1NC(=O)c1ccccc1	-1	-7	51*	-2	16
Cc1cc(C)n2nc(SCc3cc(=O)n4ccccc4n3)nc2n1	-1	20*	2	-10	-49
O=C(c1ccccc1)C(CCC(CN1CCOCC1)C(=O)c1ccccc1)CN1CCOCC1 (stereo unspecified)	0	-6	0	8	53*
O=C(Nc1cccnc1)c1coc(=O)c2ccccc12	-2	-2	55*	-2	-3
N=c1c(C(=O)NCc2ccc(F)cc2)cc2c(=O)n3ccccc3nc2n1Cc1cccnc1	6	21*	-12	-9	-27
COc1ccc(/C=C/C(=O)c2cc(F)ccc2OC(=O)c2ccc(OC)c(OC)c2)cc1OC	-1	nt	nt	19	nt
O=C(CSc1nc2ccccc2s1)N1c2ccccc2Sc2ccc(Cl)cc21	-2	-1	26	1	0
O=C(c1cc2ccccc2o1)N1CCN(c2ccccc2Cl)CC1	-1	-4	6	-6	10
COc1ccc(C(=O)c2sc(NC(C)C)nc2N)cc1OC	-3	-2	0	2	8
CCOc1cc(CNCCc2ccc(S(N)(=O)=O)cc2)ccc1OCc1ccc(Cl)cc1	1	-5	-49	9	61*
COc1ccc(C(=O)N(C)Cc2ccccc2)cc1Br	-2	nt	nt	5	nt
CC(/C=N/NC(=O)c1n[nH]c2c1CCC2)=C\c1ccccc1	2	-3	-10	21	0
Cc1cccc2sc(NC(=O)C3c4ccccc4Oc4ccccc43)nc12	-3	-2	2	-3	6
COc1cc(CC(=O)OCC(=O)Nc2cccc([N+](=O)[O-])c2)cc(OC)c1OC	-2	nt	nt	7	nt
SMILES	GALR2 agonist	S1P2 ag	F-actin modifier	GALR2 antag	S1P2 blocker
O=C(Nc1ccc(N2CCN(C(=O)c3ccco3)CC2)c(Cl)c1)c1cc2ccccc2o1	-3	-9	-7	16	65*
CCSc1ccc(-c2nn(-c3ccccc3)cc2/C=C(/C#N)C(=O)NCCCOC)cc1	5.9*	nt	nt	0	nt
O=C(Nc1ccc2nc(-c3cccs3)[nH]c2c1)c1cccs1	-1	4	14	14	-28
COc1cccc(CN2C(=O)Nc3ccccc3C(=O)N2C(C)(C)C)c1	0	3	10	-5	-6
O=c1oc2cc(Cl)ccc2n1CSc1nc2ccccc2s1	-2	-4	11	-2	-14
CCCCNc1cc(=O)n(C)c(=O)[nH]1	-1	38*	-8	12	-4
CC(=O)N1CCc2ccc(S(=O)(=O)N3CCN(C)CC3)cc21	-2	nt	nt	9	nt
O=C(Nc1ccc(-c2nc3ccc(NC(=O)c4cccs4)cc3[nH]2)cc1)c1cccs1	4	-4	nt	28*	1
